Compound activity deposited in PubChem by National Center for Advancing Translational Sciences (NCATS).
HP1b binding inh = HP1-beta chromodomain-methylated histone interaction inhibition; AID 540317; P83916; Potency, µM (titrated, usually from 114 µM), inactives show top-dose activity change, negative = inhibition, hits mostly inhibitors; 390,000 tested, 0.56% active; AlphaScreen HP1-beta / biotin-H3K9me3 peptide binding; note: nearly all actives have a fitted effect of over 70% in size
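Compound inhibition of the preformed complex between 50 nM HP1-beta and 50 nM biotinylated H3K9me3 peptide was read by AlphaScreen. Buffer was PBS pH 7.4 with 0.01% Tween-20. Incubations ran 30 min at room temperature, with 10 ug/mL donor/acceptor beads.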
BAZ2B inh = BAZ2B (human) inhibition; Q9UIF8; AlphaScreen BAZ2B-H3K14Ac peptide displacement; Potency, µM (series often up to 114 µM), without a hit: at the top dose activity change, negative = inhibition, hits mostly inhibitors; 360,000 tested, 4.4% active; note: % is set by controls: 0 for no effect and ±100 for the full control effect; nearly all actives have a fitted effect of over 60% in size
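AlphaScreen luminescence quantifies BAZ2B engagement of H3K14Ac peptide; the protein and biotinylated peptide are both at 50 nM final, buffer PBS pH 7.4 with 0.01% Tween-20, all steps at room temperature.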
L3MBTL1 block = blocks human L3MBTL1; Potency, µM (titrated, usually from 57.1 µM), for inactives: at the top dose activity, negative = inhibition, most hits filed as inhibitors; Q9Y468; AlphaScreen L3MBTL1–H3K9me1 peptide binding; 230,000 tested, 0.66% active; note: % is set by controls: 0 for no effect and ±100 for the full control effect; nearly all actives have a fitted effect of over 60% in size
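Read-out is AlphaScreen signal from streptavidin donor and nickel chelate acceptor beads (10 ug/mL final each) bridging L3MBTL1 (50 nM) and biotinylated K9-monomethylated H3(1-15) peptide (75 nM), after 30 min compound exposure at room temperature.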
G9a inh = G9a (human) methyltransferase inhibition; Q96KQ7; G9a H3K9 monomethylation, AlphaScreen, 2 h; Potency, µM (series often up to 102 µM), without a hit: at the top dose activity, negative = inhibition, actives largely listed as inhibitors; 350,000 tested, 8.8% active; AID 504332; note: % is set by controls: 0 for no effect and ±100 for the full control effect; nearly all actives have a fitted effect of over 75% in size
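G9a (20 nM) preincubated 15 min RT with compounds, then 500 nM biotinylated H3K9 peptide and 20 uM SAM added; 2 h RT reaction. Monomethyl-H3K9 product detected by AlphaScreen with anti-H3K9me1 antibody, streptavidin donor and anti-rabbit IgG acceptor beads.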
GLS inhibitor = blocks human kidney-isoform glutaminase activity | O94925 | GLS enzymatic activity, qHTS titration | 410,000 tested, 0.21% active | AID 624170 | Potency, µM (titrated, usually from 45.5 µM), without a hit: top-dose activity change, negative = inhibition, most hits filed as inhibitors; note: % is set by controls: 0 for no effect and ±100 for the full control effect
Target sequence (O94925 whole entry, looked up, canonical isoform): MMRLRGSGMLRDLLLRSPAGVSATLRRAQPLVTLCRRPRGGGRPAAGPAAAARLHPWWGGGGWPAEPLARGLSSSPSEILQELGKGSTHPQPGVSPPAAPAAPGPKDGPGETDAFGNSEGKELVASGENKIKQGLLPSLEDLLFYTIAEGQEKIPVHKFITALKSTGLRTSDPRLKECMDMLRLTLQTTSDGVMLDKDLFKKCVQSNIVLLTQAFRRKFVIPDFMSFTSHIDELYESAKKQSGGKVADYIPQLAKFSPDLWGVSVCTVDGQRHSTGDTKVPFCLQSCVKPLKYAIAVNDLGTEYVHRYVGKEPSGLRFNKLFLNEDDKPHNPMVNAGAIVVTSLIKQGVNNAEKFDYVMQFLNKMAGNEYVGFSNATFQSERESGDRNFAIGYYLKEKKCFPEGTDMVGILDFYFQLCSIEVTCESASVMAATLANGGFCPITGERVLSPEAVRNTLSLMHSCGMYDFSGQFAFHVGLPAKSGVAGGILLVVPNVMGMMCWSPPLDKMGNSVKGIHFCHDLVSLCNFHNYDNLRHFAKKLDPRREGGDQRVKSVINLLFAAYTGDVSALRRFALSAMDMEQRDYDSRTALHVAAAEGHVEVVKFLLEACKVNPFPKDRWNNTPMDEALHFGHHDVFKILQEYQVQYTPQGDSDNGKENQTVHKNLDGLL
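Coupled fluorescence readout: glutamate oxidase/HRP/Amplex Red detect glutamate formed by hKGA from L-glutamine (1 mM solution added). Buffer 45 mM KH2PO4 pH 8.2, 0.02% Tween-20; reads at t0 and 30 min RT.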
JMJD2A Tudor inh = JMJD2A Tudor domain (human) inhibition. O75164. AID 504339. AlphaScreen JMJD2A-Tudor / H3K4me3 peptide binding. 390,000 tested, 4.4% active. Potency, µM (highest dose often 114 µM), for inactives: at the top dose activity change, negative = inhibition, actives largely listed as inhibitors; note: % is set by controls: 0 for no effect and ±100 for the full control effect; nearly all actives have a fitted effect of over 50% in size
* marks the source's active call; other numbers are inactive results; i = inactive; u = inconclusive; x = not tested or not shown; [ ] = remark or other dose. Only some compounds are listed: those with a hit (about 10% of all), similar ones and a draw of the others. Calls come from the whole dose curve; as a rule, active = well fitted curve in the direction sought with a large enough effect; inconclusive = small, poorly fitted or top-dose-only effect, or another doubt; inactive = no such curve, though single readings can be large; an effect the other way counts as inactive or inconclusive. Potency is the fitted concentration of half-maximal effect.

SMILES	HP1b binding inh	BAZ2B inh	L3MBTL1 block	G9a inh	GLS inhibitor	JMJD2A Tudor inh
O=C1N=C(N2CCCCC2)SC1=C1CCCC1	13%	-4%	-2%	10%[59 µM]	0%	-11%
Cc1cc(C)n2nc(CNC(=O)c3cccc(N(C)C)c3)nc2n1	23%	-16%	x	4%[59 µM]	51%	1%
COCCn1c(=O)c(-c2cccc(C#N)c2)nc2cnc(OCc3ccccc3)nc21	x	x	x	3%[0.501 µM]	x	x
O=C(c1ccccc1)N1CCn2c1nc1ccccc12	5%	5%	7%	-7%[0.501 µM]	-9%	56µM*
CC(OC(=O)c1cc(=O)[nH]c2ccccc12)C(=O)N1C(C)CCCC1C (stereo not given)	44%	3%	3%	25%[2.33 µM]	3%	18µM*
CCC(C)Nc1ccc(NC(C)CC)cc1 (stereo not given)	u	35µM*	u	2%[0.501 µM]	0%	40µM*
Cc1ccc(OCCOCCNC(C)(C)C)c([N+](=O)[O-])c1	-10%	79µM*	6%	14µM*	1%	8.9µM*
Cc1nnc(N2CCN(c3ccccc3)CC2)c2c1nnn2Cc1ccc(F)cc1	41%	-18%	x	9%[59 µM]	9%	-15%
CC1Cc2ccccc2N1C(=O)COC(=O)CCc1nc2ccccc2c(=O)[nH]1 (stereo not given)	-17%	-21%	2%	-29%	u	5.6µM*
Cc1cccc(CSc2ncc(Cl)c(C(=O)Nc3sc4c(c3C(N)=O)CCCC4)n2)c1	36%	-2%	x	3%[59 µM]	-3%	2%
CCN1/C(=C/C=C/C=C/c2sc3ccccc3[n+]2CC)Sc2ccccc21	x	11µM*	u	28µM*	u	x
O=C(c1ccc(-c2ccccc2Cl)o1)N1CCCCCCC1	u	x	x	x	-2%	116%
C/C(CCN1CCc2nc(-c3ccccc3)c(-c3ccccc3)cc2C1)=N\O[C@@H](C)c1cn([C@H](CO)Cc2ccccc2)nn1	x	u	-2%	45µM*	x	x
Nc1ccc(C(=O)N/N=C\c2ccc(OC(=O)c3ccccc3Cl)cc2)cc1	26%	-19%	-5%	20%	1%	-7%
CS/C(=C\[N+](=O)[O-])Nc1ccc(Cl)cc1	12%	-9%	x	11µM*	1%	-4%
CCOc1ccccc1Nc1sc(C(=O)c2ccc(Cl)cc2)c(N)c1C#N	32%	-14%	x	2%[59 µM]	-3%	-12%
COC(=O)c1cc(NC(=O)c2nccnc2C(=O)O)cc(C(=O)OC)c1	31%	-39%	x	45µM*	1%	56µM*
CN(C)NC(=S)NC1CCS(=O)(=O)C1 (stereo not given)	10%	-16%	-2%	50µM*	-5%	32µM*
CCOC(=O)c1cccc(NC(=O)c2cc(-c3ccc(Cl)s3)nc3ccccc23)c1	26%	6%	x	-34%[59 µM]	0%	-4%
CCOc1cccc(-c2c(C(=O)N/N=C/c3ccoc3)nnn2-c2nonc2N)c1	-17%	79µM*	x	54%	u	25µM*
CCn1c(-c2ccc3ncccc3c2)n[nH]c1=S	29%	3%	2%	10µM*	x	5µM*
COc1ccc(CC(=O)NCc2n[nH]c(=S)n2-c2ccccc2)cc1	45%	-2%	x	14µM*	0%	u
Cc1noc(C)c1-c1nc(NCc2ccccc2)c2ccccc2n1	x	x	x	13%[0.501 µM]	x	x
Cc1ccc(C(=O)OCC(=O)Nc2ncc(Cl)cc2Cl)cc1NC(=O)c1ccco1	14%	-30%	x	45µM*	-7%	u
COC(=O)c1sccc1S(=O)(=O)N(CC(=O)Nc1c(C)cccc1C)c1ccc(C)c(C)c1	43%	-4%	x	3%[59 µM]	3%	-11%
SMILES	HP1b binding inh	BAZ2B inh	L3MBTL1 block	G9a inh	GLS inhibitor	JMJD2A Tudor inh
CCc1nn(Cc2c(C)cc(C)cc2C)c(=O)c2cc3cc(C)ccc3n12	19%	3%	x	4%[59 µM]	-8%	-6%
CC(=O)N/C(=N/c1nc(C)cc(C)n1)Nc1ccc(NC(C)=O)cc1	18%	3%	-10%	-5%[12.7 µM]	9%	-3%
CCCCOC(=O)c1ccc(NC(=O)Cn2nnc3sc4c(c3c2=O)CCCC4)cc1	3%	-8%	x	-4%[59 µM]	-5%	-30%
O=S(=O)(c1ccc(Cl)cc1)N1CCN(c2nc(Nc3cc(Cl)ccc3O)nc3ccccc23)CC1	i	x	x	x	x	-34%[80.7 µM]
COc1ccc(-c2nc3ccc(C)cn3c2NCc2ccccc2)cc1SC1CCCCC1	34%	50µM*	-12%	2%[2.33 µM]	-22%	79µM*
Cc1cc(C)c(C(=O)CSc2nnc(C)c(=O)[nH]2)cc1C	31%	-14%	22%	40µM*	9%	-5%
CN1CCN(CC(=O)N2c3ccc(S(=O)(=O)NCCNC(=O)OC(C)(C)C)cc3C(=O)Nc3cccnc32)CC1	u	x	x	x	5%	14µM*
Cc1csc(CN(C)C(=O)CC2C(=O)NCCN2Cc2ccc(Cl)c(F)c2)n1 (stereo not given)	40%	-22%	x	40µM*	-1%	-10%
COc1ccc(OCCCn2c(CCNC(=O)C3CCCCC3)nc3ccccc32)cc1	26%[57 µM]	x	x	x	x	-13%[57.1 µM]
CC(NC(=O)CN(c1ccc(Cl)cc1Cl)S(=O)(=O)c1ccccc1)c1ccccc1 (stereo not given)	23%	-8%	x	3%[59 µM]	1%	-6%
CCOc1ccc(CNC(=O)c2cnc3sc(N4CCCCCC4)nn3c2=O)cc1OC	51%	-1%	x	6%[59 µM]	-7%	-21%
CCCCC1(C)OC(=O)C(=Cc2ccc(N(C)C)cc2)C(=O)O1 (stereo not given)	-1%	u	-3%	3%[12.7 µM]	52%	-29%
CCN(CC)c1ccc(NC(=O)/C=C/c2cc(Br)ccc2OC)cc1	u	8.9µM*	u	2%[0.0925 µM]	36%	4µM*
COc1cccc(CNC(=O)Cc2ccc(NC(=O)N3CCSc4ncccc43)cc2)c1OC	10%	-15%	x	-2%[59 µM]	-6%	-7%
COc1cc(NC(=O)Nc2ccccc2)c(OC)cc1NC(=O)CN1CCCCC1	u	50µM*	x	4%[12.7 µM]	18%	40µM*
O=C(CSc1n[nH]c(-c2ccncc2)n1)NC1CCS(=O)(=O)C1 (stereo not given)	49%	0%	41%	u	2%	89µM*
Oc1ccccc1C=NCCN=Cc1ccccc1O	15%	-32%	-5%	13%	29%	-16%[11.4 µM]
C/C(=N\Nc1ccc(S(=O)(=O)N2CCOCC2)cc1[N+](=O)[O-])C(C)C	u	x	-6%	u	-3%	45µM*
